Data as given in PubChem BioAssay (NCATS).
Unmarked numbers belong to inactive results. Results filed as inconclusive are left out. A call without a number means that no potency is given here. The source made the active and inactive calls. Unless noted, calls follow the shape of the dose curve; as a rule, active = well fitted curve in the direction sought with a large enough effect; inconclusive = small, poorly fitted or top-dose-only effect, or another doubt; inactive = no such curve, though single readings can be large; an effect the other way counts as inactive or inconclusive.

Experiments:
[1] = biological target: Cytochrome P450 1A2 (Homo sapiens) (UniProt P05177); assay: p450-cyp1a2 (AID 410; calls by dose curve; also: potency is read from the fitted curve at half-maximal effect)
Summary of the method: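 Luminescent readout of luciferin formed from Luciferin-ME by human CYP1A2; data normalized against complete inhibition by 57 uM furafylline. Enzyme 20nM, substrate 100uM at Km, 100mM KPO4 buffer, 60 min reaction at room temperature.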

[2] = biological target: Mitogen-activated protein kinase 10 (Mus musculus) (UniProt Q61831); assay: JNK3 AlphaScreen Assay (AID 530; active = well fitted curve in either direction with a large enough effect, not every such curve was filed as active;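 also: kinase came from lysate of stimulated human HepG2 cells; signal reports phosphorylation of biotinylated GST-cJun 1-79 at Ser73 with 10 µM ATP; series mostly up to about 57 µM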)
Summary of the method: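 Inhibitors reduce antibody binding to phosphorylated biotin-cJun, lowering AlphaScreen luminescence. Lysates from HepG2 cells pre-activated by IL-1beta plus TNF-alpha supplied JNK3; compounds were titrated.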

[3] = biological target: Cytochrome P450 3A4 (Homo sapiens) (UniProt P08684); assay: qHTS Assay for Inhibitors and Substrates of Cytochrome P450 3A4 (AID 884); also: nearly all actives have a fitted effect of over 50% in size; also: potency is read from the fitted curve at half-maximal effect
Summary of the method: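 20 nM human CYP3A4 with 25 uM Luciferin-PPXE (at KM) in 200 mM KPO4, preincubated 10 min with compound; NADPH regeneration started a 60 min RT reaction. Luciferin detected by luminescence, normalized to 57 uM ketoconazole as full inhibition.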

[4] = biological target: Cytochrome P450 2C9 (Homo sapiens) (UniProt P11712); assay: qHTS Assay for Inhibitors and Substrates of Cytochrome P450 2C9 (AID 883); also: potency is read from the fitted curve at half-maximal effect; nearly all actives have a fitted effect of over 60% in size
Summary of the method: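 A luminogenic readout tracked human CYP2C9 (10nM) converting deoxyluciferin (100uM, at KM) in 25mM KPO4 during 60 min at 37C with regenerated NADPH. Values normalized to 57uM sulphaphenazole as complete inhibition.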

[5] = biological target: Cytochrome P450 3A4 (Homo sapiens) (UniProt P08684); assay: qHTS Assay for Activators of Cytochrome P450 3A4 (AID 885); also: nearly all actives have a fitted effect of over 65% in size
Summary of the method: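 Human CYP3A4 (20 nM) with Luciferin-PPXE at 25 uM (its KM) in 200 mM KPO4; 10 min compound preincubation, then NADPH regeneration and 60 min reaction at RT. Luciferin read by luminescence; normalized to 57 uM ketoconazole full inhibition.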

[6] = biological target: Cytochrome P450 2C19 (Homo sapiens) (UniProt P33261); assay: qHTS Assay for Inhibitors and Substrates of Cytochrome P450 2C19 (AID 899); also: nearly all actives have a fitted effect of over 60% in size; also: potency is read from the fitted curve at half-maximal effect
Summary of the method: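 NADPH-dependent conversion of Luciferin-H EGE (10uM, at KM) by 5nM enzyme in 50mM KPO4, 60 min at 37C following 10 min compound preincubation. Stopped with luciferin detection buffer; luminescence read after 20 min.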

[7] = biological target: 3',5'-cyclic-AMP phosphodiesterase 4B (Homo sapiens) (UniProt Q07343); assay: qHTS Assay for Inhibitors of PDE-IV (AID 607; active = well fitted activation curve with a large enough effect in the main read-out, with a control signal flat, not every such curve was filed as active)
Summary of the method: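 HEK293 ACTOne cells with CNG channel (1000/well), endogenous PDE4; membrane potential dye, compounds up to 22.9 uM final. Fluorescence Ex 535/Em 590; RO 20-1724 (100 uM final) as reference.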

Cytochrome P450 2C19 (Homo sapiens), sequence (P33261 whole entry, looked up): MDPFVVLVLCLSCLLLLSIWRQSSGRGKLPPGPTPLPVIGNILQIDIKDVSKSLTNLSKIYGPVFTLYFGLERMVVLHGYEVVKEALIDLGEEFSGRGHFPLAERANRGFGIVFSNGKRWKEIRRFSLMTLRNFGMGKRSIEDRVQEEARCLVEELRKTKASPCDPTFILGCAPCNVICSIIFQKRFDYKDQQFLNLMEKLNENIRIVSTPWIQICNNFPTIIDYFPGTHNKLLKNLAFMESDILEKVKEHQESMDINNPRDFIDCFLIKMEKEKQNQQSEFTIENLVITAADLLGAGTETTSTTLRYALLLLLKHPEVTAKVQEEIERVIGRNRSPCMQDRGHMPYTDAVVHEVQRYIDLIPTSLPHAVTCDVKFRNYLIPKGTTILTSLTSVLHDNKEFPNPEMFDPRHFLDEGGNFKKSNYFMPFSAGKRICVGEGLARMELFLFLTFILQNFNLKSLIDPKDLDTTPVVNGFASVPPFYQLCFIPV
Cytochrome P450 1A2 (Homo sapiens), sequence (P05177 whole entry, looked up): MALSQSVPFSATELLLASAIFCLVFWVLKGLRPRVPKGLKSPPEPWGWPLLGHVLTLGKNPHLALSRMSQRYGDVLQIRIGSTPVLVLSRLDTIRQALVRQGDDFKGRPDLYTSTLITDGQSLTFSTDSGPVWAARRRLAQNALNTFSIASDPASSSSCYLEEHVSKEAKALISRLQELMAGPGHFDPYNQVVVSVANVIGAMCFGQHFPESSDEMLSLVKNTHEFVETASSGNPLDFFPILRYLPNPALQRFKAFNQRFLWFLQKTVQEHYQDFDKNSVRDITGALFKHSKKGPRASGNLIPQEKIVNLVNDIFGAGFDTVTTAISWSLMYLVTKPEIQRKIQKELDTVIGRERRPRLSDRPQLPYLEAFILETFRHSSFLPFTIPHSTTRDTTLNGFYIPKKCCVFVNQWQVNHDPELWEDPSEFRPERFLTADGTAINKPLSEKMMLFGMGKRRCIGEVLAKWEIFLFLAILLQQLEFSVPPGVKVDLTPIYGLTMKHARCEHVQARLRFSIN
Cytochrome P450 3A4 (Homo sapiens), sequence (P08684 whole entry, looked up): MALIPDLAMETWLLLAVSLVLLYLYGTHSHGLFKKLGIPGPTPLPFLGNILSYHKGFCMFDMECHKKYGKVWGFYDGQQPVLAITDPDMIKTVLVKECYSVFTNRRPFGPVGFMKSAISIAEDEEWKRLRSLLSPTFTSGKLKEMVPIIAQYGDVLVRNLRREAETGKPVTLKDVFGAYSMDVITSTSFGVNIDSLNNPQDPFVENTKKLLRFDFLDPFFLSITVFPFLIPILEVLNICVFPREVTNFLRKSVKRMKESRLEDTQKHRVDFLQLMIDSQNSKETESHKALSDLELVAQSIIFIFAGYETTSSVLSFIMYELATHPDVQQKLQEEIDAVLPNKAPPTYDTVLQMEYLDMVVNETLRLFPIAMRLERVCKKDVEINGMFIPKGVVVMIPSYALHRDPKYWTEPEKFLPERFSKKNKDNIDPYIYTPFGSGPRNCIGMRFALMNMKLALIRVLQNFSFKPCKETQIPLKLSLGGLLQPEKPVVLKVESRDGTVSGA
Cytochrome P450 2C9 (Homo sapiens), sequence (P11712 whole entry, looked up): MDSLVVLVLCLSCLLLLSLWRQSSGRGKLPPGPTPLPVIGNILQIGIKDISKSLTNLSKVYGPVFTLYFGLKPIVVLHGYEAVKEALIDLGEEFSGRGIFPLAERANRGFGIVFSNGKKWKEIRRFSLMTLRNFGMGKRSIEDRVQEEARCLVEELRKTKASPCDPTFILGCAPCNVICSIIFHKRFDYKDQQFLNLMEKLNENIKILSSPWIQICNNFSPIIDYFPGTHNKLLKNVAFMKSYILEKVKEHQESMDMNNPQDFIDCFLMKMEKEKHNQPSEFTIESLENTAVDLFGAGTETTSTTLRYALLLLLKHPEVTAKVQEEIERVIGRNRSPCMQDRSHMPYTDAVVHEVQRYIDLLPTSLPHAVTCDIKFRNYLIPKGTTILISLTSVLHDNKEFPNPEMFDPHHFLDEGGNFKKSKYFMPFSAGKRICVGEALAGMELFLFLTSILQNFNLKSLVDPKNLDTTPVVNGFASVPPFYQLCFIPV
3',5'-cyclic-AMP phosphodiesterase 4B (Homo sapiens), sequence (Q07343 whole entry, looked up): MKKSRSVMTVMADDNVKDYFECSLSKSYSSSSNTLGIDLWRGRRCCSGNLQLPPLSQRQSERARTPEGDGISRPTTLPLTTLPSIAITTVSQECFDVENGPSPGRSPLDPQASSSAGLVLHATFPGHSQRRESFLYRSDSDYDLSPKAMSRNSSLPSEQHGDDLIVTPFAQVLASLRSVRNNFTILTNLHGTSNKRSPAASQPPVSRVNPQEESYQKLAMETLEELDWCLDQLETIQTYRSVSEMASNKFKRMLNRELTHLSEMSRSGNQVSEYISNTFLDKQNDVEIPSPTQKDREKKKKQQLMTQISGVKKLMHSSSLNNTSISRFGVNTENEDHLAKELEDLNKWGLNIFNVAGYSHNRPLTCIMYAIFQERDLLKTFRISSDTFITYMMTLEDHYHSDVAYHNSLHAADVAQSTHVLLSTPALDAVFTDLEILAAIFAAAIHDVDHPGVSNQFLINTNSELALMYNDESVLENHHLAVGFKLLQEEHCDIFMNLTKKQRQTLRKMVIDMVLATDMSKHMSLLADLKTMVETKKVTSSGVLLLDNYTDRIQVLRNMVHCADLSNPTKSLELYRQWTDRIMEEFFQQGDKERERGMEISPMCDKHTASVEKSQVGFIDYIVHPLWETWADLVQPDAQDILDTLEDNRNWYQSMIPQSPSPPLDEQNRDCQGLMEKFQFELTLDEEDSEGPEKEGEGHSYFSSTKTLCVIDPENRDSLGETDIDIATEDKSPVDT

CCC/C=C(\CCC)C(NP(=O)(c1ccccc1)c1ccccc1)c1ccc(C(F)(F)F)cc1 (stereo not drawn)
Potency [1]: inactive | Potency [2]: inactive | Potency [3]: inactive

C[C@@H](C(=O)Nc1ccc2ccccc2c1)[C@@H]1C[C@@]1(C)[C@@H](NC(=O)c1cnccn1)c1ccccc1
Potency [1]: 12600 nM (active) | Potency [2]: inactive | Potency [4]: 63.1 nM (active) | Potency [5]: inactive

CCCC/C=C/C(NC(=O)c1cccs1)c1ccccc1 (stereo not drawn)
Potency [1]: 1580 nM (active) | Potency [2]: inactive | Potency [4]: 316 nM (active) | Potency [5]: inactive | Potency [6]: 1580 nM (active)

CCC/C=C(\CCC)C(NC(=O)c1cccs1)c1ccc(C(F)(F)F)cc1 (stereo not drawn)
Potency [1]: 3160 nM (active) | Potency [2]: inactive | Potency [3]: 2510 nM (active) | Potency [5]: inactive | Potency [6]: 316 nM (active)

CCCC[C@@H]1C[C@H]1C(NC(=O)c1ccccc1)c1ccccc1C(F)(F)F (stereo partly drawn)
Potency [1]: 10000 nM (active) | Potency [2]: inactive | Potency [4]: 1260 nM (active) | Potency [5]: inactive | Potency [6]: 501 nM (active)

CCC/C=C(\CCC)C(NS(=O)(=O)c1cccc2cccnc12)c1ccc(-c2ccccc2)cc1 (stereo not drawn)
Potency [1]: 794 nM (active) | Potency [2]: inactive | Potency [4]: 2000 nM (active) | Potency [3]: 3160 nM (active) | Potency [5]: inactive

CCC/C=C(\CCC)C(NC(=O)c1ccc(C(=O)OC)cc1)c1ccc(C(=O)OC)cc1 (stereo not drawn)
Potency [1]: inactive | Potency [2]: inactive | Potency [4]: 2000 nM (active) | Potency [5]: inactive

CC[C@H]1C(=O)OC[C@@H]1Cc1cncn1C
Potency [1]: inactive | Potency [2]: inactive | Potency [7]: inactive | Potency [6]: inactive

CCC/C=C(\CCC)C(NS(=O)(=O)CC12CCC(CC1=O)C2(C)C)c1ccc(C(=O)OC)cc1 (stereo not drawn)
Potency [1]: inactive | Potency [2]: inactive | Potency [3]: 3980 nM (active) | Potency [5]: inactive

c1ccc2c(c1)Cc1cc3cc4c(cc3nc1-2)OCO4
Potency [1]: 501 nM (active) | Potency [2]: inactive | Potency [4]: 3980 nM (active) | Potency [3]: 1000 nM (active) | Potency [5]: inactive | Potency [6]: 1260 nM (active)

CCCC[C@@H]1C[C@H]1C(NC(=O)c1cccs1)c1ccc(C(F)(F)F)cc1 (stereo partly drawn)
Potency [1]: 2000 nM (active) | Potency [2]: inactive | Potency [4]: 1580 nM (active) | Potency [3]: 3160 nM (active) | Potency [5]: inactive | Potency [6]: inactive

NCCC[C@@H](CC(=O)N[C@@H]1CCNC[C@H]1C(=O)N[C@H](CC(=O)N[C@@H](CCC(=O)O)CC(=O)O)Cc1ccccc1)NC(=O)C[C@H](CO)NC(=O)[C@@H]1CCCC[C@H]1N
Potency [1]: inactive | Potency [2]: inactive | Potency [7]: inactive | Potency [6]: inactive

S=C(Nc1ccccc1)Nc1ccccc1C#Cc1ccccc1
Potency [1]: 501 nM (active) | Potency [2]: inactive | Potency [4]: 3980 nM (active) | Potency [5]: inactive | Potency [6]: 3160 nM (active)

CCCC[C@@H]1C[C@H]1C(NC(=O)c1cccs1)c1ccc(-c2ccccc2)cc1 (stereo partly drawn)
Potency [1]: 2000 nM (active) | Potency [2]: inactive | Potency [4]: 1580 nM (active) | Potency [5]: inactive

CCCC[C@H]1C[C@@H]1[C@@H]1N(P(=O)(c2ccccc2)c2ccccc2)[C@](CO)(c2ccccc2)CC12CC2
Potency [1]: inactive | Potency [2]: inactive | Potency [3]: 2000 nM (active) | Potency [5]: inactive

COC(=O)[C@@]1(Cc2ccccc2)[C@H]2c3cc(C(=O)N4CCCC4)n(C)c3C[C@H]2CN1C(=O)c1ccccc1
Potency [1]: 25100 nM (active) | Potency [2]: inactive | Potency [3]: 3980 nM (active) | Potency [5]: inactive | Potency [6]: 3980 nM (active)

COC(=O)[C@H](C)[C@@H]1C[C@@]1(C)[C@@H](NC(=O)OCc1ccccc1)c1ccccc1
Potency [1]: 15800 nM (active) | Potency [2]: inactive | Potency [4]: 5010 nM (active) | Potency [5]: inactive | Potency [6]: 316 nM (active)

COC(=O)[C@@]1(Cc2ccc(F)cc2)[C@H]2c3cc(C(=O)N(C)C)n(Cc4ccc(C)o4)c3C[C@H]2CN1C(=O)c1ccccc1
Potency [1]: inactive | Potency [2]: inactive | Potency [3]: 2510 nM (active) | Potency [5]: inactive

C[C@@H](C(=O)NCCc1c[nH]c2ccccc12)[C@H]1C[C@]1(C)[C@H](NC(=O)OCc1ccccc1)c1ccccc1
Potency [1]: 15800 nM (active) | Potency [2]: inactive | Potency [4]: 631 nM (active) | Potency [3]: 1580 nM (active) | Potency [5]: inactive | Potency [6]: 2510 nM (active)

CCC/C=C(\CCC)C(NC(=O)c1ccc(-c2ccccc2)cc1)c1ccc(C(=O)OC)cc1 (stereo not drawn)
Potency [1]: 631 nM (active) | Potency [2]: inactive | Potency [5]: inactive

COC(=O)[C@@]1(Cc2ccccc2)[C@H]2c3cc(C(=O)N4CCCC4)n(Cc4ccccn4)c3C[C@H]2CN1C(=O)c1ccccc1
Potency [1]: inactive | Potency [7]: inactive | Potency [4]: 199 nM (active) | Potency [3]: 2000 nM (active) | Potency [5]: inactive

C#CCCCC(=O)Nc1ccccc1
Potency [1]: 20000 nM (active) | Potency [2]: inactive | Potency [5]: inactive

C#CCOC(=O)NC(/C=C/CCCC)c1ccccc1 (stereo not drawn)
Potency [1]: 15800 nM (active) | Potency [2]: inactive | Potency [5]: inactive

CCC/C=C(\CCC)C(NC(=O)OCC(C)C)c1ccc(C(=O)OC)cc1 (stereo not drawn)
Potency [1]: 15800 nM (active) | Potency [7]: inactive | Potency [4]: 3980 nM (active) | Potency [5]: inactive

CCCC[C@@H]1C[C@H]1C(NC(=O)c1ccco1)c1ccccc1 (stereo partly drawn)
Potency [1]: 2000 nM (active) | Potency [2]: inactive | Potency [5]: inactive | Potency [6]: 1260 nM (active)

CC(C)c1cccc2nc3c(c([Si](C)(C)C(C)(C)C)c12)Cn1c-3cccc1=O
Potency [1]: 25100 nM (active) | Potency [2]: inactive | Potency [5]: inactive
